What is called inhibition is the drop in the measured response relative to a control, in per cent.

We go through 61 compounds from PubChem BioAssay AID2012 (Sanford-Burnham Center for Chemical Genomics, 2009).

About 2,700 (0.93%) of roughly 290,000 compounds were called active. The rule behind the calls is not given here. Many of the other results were omitted from the sample, so actives are more common in it than they were.

This assay addresses Eukaryotic translation initiation factor 4H (Homo sapiens) (UniProt Q15056). The assay is described as follows: eIF4H binding inhibition – biochemical, uHTS, fluorescence polarization, translation initiation inhibitor project, primary screen (AID 2012).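 Note: calls also rest on retests at 20 µM and on dose response follow-up.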 The conditions noted are these: eIF4H fluorescence polarization binding assay, stronger effect = higher value. (In general: Fluorescence polarisation rises when a labelled molecule tumbles more slowly, as on binding a larger partner.)

As for `COc1ccc(C(=O)/C=C/c2ccc(-c3ccccc3)cc2)cc1CSCC(=O)O`, the inhibition reads like this: (at 35 µM) 82.3% (inactive); (confirmation average, at 20 µM) 47.3%.

On to `Cc1ccc(C(=O)Oc2coc(CSc3nnc(NC(=O)c4cccs4)s3)cc2=O)cc1C`, for which the inhibition reads like this: (at 35 µM) 65.8% (active); (confirmation average, at 20 µM) 85.6%.

On to `Cc1cccc(OCC(=O)NCCCNC(=O)c2ccccn2)c1`, for which the inhibition (at 35 µM) was -28.2% (inactive).

For the compound `Cc1ccccc1C(=O)NC(=S)NC1CC1`, the inhibition (at 35 µM) was -17.7% (inactive).

Consider `O=[N+]([O-])c1cc(Cl)cc(/C=N/NC(=S)Nc2cc(S(=O)(=O)N3CCOCC3)ccc2Cl)c1O`, for which the inhibition (at 35 µM) was 89.6% (active).

`Cc1nc2nc(SCC(=O)NCc3ccco3)nn2c(C)c1Cc1ccccc1`: the inhibition (at 35 µM) was 3.5% (inactive).

Regarding `COc1ccccc1C(=O)N(Cc1ccc(C)o1)C1CCS(=O)(=O)C1` (stereo not given), under “at 35 µM”, the inhibition is -6.1% (inactive).

For the compound `Cc1nn(C)cc1S(=O)(=O)N1CCN(c2ccc(F)cc2)CC1`, the inhibition (at 35 µM) was 1% (inactive).

As to `COc1ccc(C(=O)OCC(=O)NCC2CCCCC2)cc1S(=O)(=O)N1CCCc2ccccc21`, for the setting “at 35 µM”, the inhibition was -7.1% (inactive).

In the case of `Oc1cccc(/C=N/Nc2ccc(Cl)nn2)c1O`, the inhibition (at 35 µM) was 24.2% (inactive).

As for `Cc1ccc(C2Nc3cccc4cccc(c34)N2)cc1`, under “at 35 µM”, the inhibition is 41% (inactive).

Regarding `COc1ccccc1NC(=O)CCC(=O)OC(C)C(=O)c1ccccc1` (stereo not given), the inhibition (at 35 µM) is 1.3% (inactive).

As to `CC(/C=N/NC(=O)c1cc(-c2ccc3ccccc3c2)n[nH]1)=C\c1ccco1`, the inhibition was 66.1% (inactive) (at 35 µM) and -19.6% (confirmation average, at 20 µM).

Turning to `Cc1cccc(NC(=O)c2sc3nc(N4CCOCC4)c4c(c3c2N)CCCC4)c1`, the inhibition (at 35 µM) is -4.2% (inactive).

As to `COc1cc([C@H](Cc2ccccc2)NC(C)=O)oc(=O)c1`, the inhibition (at 35 µM) was 100% (active).

As for `Fc1cccc(Cl)c1CSc1ccc(-c2ccco2)nn1`, the inhibition (at 35 µM) is 49.1% (inactive).

As for `Cc1cc(C)c2c(-c3ccc(F)cc3)c(C#N)c(=O)n(C)c2n1`, the inhibition (at 35 µM) is -1.8% (inactive).

Turning to `Cc1ccc(CNC(=O)CCN2C(=O)[C@@H]3Cc4ccccc4CN3C2=O)cc1`, for the setting “at 35 µM”, the inhibition was -3.4% (inactive).

Turning to `COc1ccc(NS(=O)(=O)c2ccc(F)cc2F)cn1`, the inhibition (at 35 µM) was 65.2% (active).

In the case of `CC(=O)c1cccc(NC(=O)C2CCN(C(=O)c3ccccc3Cl)CC2)c1`, where the note is “at 35 µM”, the inhibition was 3.5% (inactive).

In the case of `COc1ccc(COC(=O)c2ccc(Cl)c(S(=O)(=O)N3CCOCC3)c2)cc1F`, the inhibition (at 35 µM) was 1.3% (inactive).

Regarding `CCC(Oc1ccccc1C)C(=O)Nc1ccc(S(=O)(=O)Nc2cc(C)on2)cc1` (stereo not given), the inhibition (at 35 µM) is -3.3% (inactive).

Take `Cc1cccn2c(=O)c(C=O)c(Nc3ccc(S(N)(=O)=O)cc3)nc12`: the inhibition (at 35 µM) is -1.8% (inactive).

For the compound `CCOc1ccc(NC(=O)c2ccc(NC(=O)C3CCCO3)cc2)cc1` (stereo not given), the inhibition (at 35 µM) was -9.4% (inactive).

With `Cc1ccc(CNC(=O)C(=O)c2cn(CC(=O)N3CCOCC3)c3ccccc23)cc1`, the inhibition (at 35 µM) was -6.1% (inactive).

On to `CCn1cc(C(=O)NCCC(=O)NCCO)c(=O)c2cc3c(cc21)OCO3`, for which the inhibition (at 35 µM) was 13.7% (inactive).

In the case of `CC1CSc2nnc(CCc3ccccc3)n21` (stereo not given), for the setting “at 35 µM”, the inhibition is -1.5% (inactive).

With `COc1ccc(NS(=O)(=O)c2cc(NC(=O)C3CCCCC3)ccc2N2CCOCC2)cc1`, the inhibition (at 35 µM) is 13.7% (active) and the inhibition (confirmation average, at 20 µM) is 81.1%.

On to `C#CCOc1ccccc1/C=C1/C(=O)ON=C1C`, for which the inhibition (at 35 µM) was -20.1% (inactive).

Turning to `CC(=O)N(CN1C(=O)C2C3C=CC(C3)C2C1=O)c1cccc(Cl)c1` (stereo not given), the inhibition runs as follows: (at 35 µM) -5.8% (active); (confirmation average, at 20 µM) 61.4%.

For `O=C(NCCCn1ccnc1)/C(=C\c1ccccc1F)NC(=O)c1ccccc1`, for the setting “at 35 µM”, the inhibition is -6.4% (inactive).

For `COCCCn1c2nc3ccccc3nc2c2c(=O)n(Cc3ccc(Cl)cc3)c(C)nc21`, the inhibition (at 35 µM) was -0.3% (inactive).

Turning to `Cc1cccc(NC(=O)c2sc3nc4c(c(-c5ccco5)c3c2N)CCC4)c1`, the inhibition runs as follows: (at 35 µM) 82.9% (active); (confirmation average, at 20 µM) 90.9%.

`COc1ccc(S(=O)(=O)NCCCCOc2ccc(Cl)cc2)cc1`: the inhibition (at 35 µM) was 25.8% (inactive).

For the compound `CC(=O)N(CN1C(=O)C2CC=CCC2C1=O)c1cccc(Cl)c1` (stereo not given), the inhibition (at 35 µM) was 26% (inactive).

With `CCN(CC)C(=O)CSC(Nc1cccc(F)c1)=C(C#N)C#N`, the inhibition (at 35 µM) is 63% (active) and the inhibition (confirmation average, at 20 µM) was 56.7%.

With `S=C(NCc1cccs1)Nc1ccc(Cl)cc1`, under “at 35 µM”, the inhibition was -10% (inactive).

Turning to `O=C1CCCC(O)=C1N=Nc1ccc(S(=O)(=O)N2CCOCC2)cc1`, under “at 35 µM”, the inhibition was 27.7% (inactive).

As for `CSc1nc(-c2ccco2)nn1C(=O)CCc1ccccc1`, the inhibition (at 35 µM) is -7.7% (inactive).

With `CCOC(=O)CNC(=O)CSc1nc2cccnc2n1CC`, under “at 35 µM”, the inhibition was 5.8% (inactive).

On to `O=c1c2ccccc2ncn1/N=C/c1ccccc1`, for which the inhibition (at 35 µM) is 4.2% (inactive).

In the case of `CCCC(=O)C1CCN(Cc2ccccc2)CC1`, the inhibition runs as follows: (at 35 µM) 7.7% (active); (confirmation average, at 20 µM) 89.5%.

As for `Cc1ccc(S(=O)(=O)N2CCC(C)CC2)cc1C(=O)NCc1ccccn1`, the inhibition (at 35 µM) was -2.5% (inactive).

With `c1ccc(CSc2nnc(-c3ccco3)c(-c3ccco3)n2)cc1`, the inhibition (at 35 µM) was 94.6% (active).

Take `CC(NC(=O)COc1ccc(-c2ccccc2)cc1)C1CCCO1` (stereo not given): the inhibition (at 35 µM) is -6.9% (inactive).

With `O=C(Nc1nnc(SCc2ccccc2)s1)c1ccco1`, the inhibition (at 35 µM) was 6% (inactive).

In the case of `COc1ccccc1-n1c(-c2cc(-c3ccco3)[nH]n2)n[nH]c1=S`, the inhibition (at 35 µM) is 58% (active) and the inhibition (confirmation average, at 20 µM) amounted to 74%.

For `CN(CC(=O)Nc1c(Cl)cccc1Cl)C(=O)CNC(=O)C1CCCCC1`, the inhibition (at 35 µM) is -8.8% (inactive).

Consider `CCOc1ccccc1/C=c1\sc2nc(-c3ccco3)nn2c1=O`, for which the inhibition (at 35 µM) was 81.8% (active).

For `Cc1cc(C(=O)CSc2nc(N)cc(=O)[nH]2)c(C)n1Cc1ccco1`, the inhibition (at 35 µM) is 43.2% (inactive).

With `O=[N+]([O-])c1cc([N+](=O)[O-])c(Oc2cc(F)cc(F)c2F)cc1NN1CCCCC1`, the inhibition (at 35 µM) was 0.2% (inactive).

For `COc1ccc(N2C(=O)C3CCCN3C2c2cccc(OC)c2)cc1` (stereo not given), under “at 35 µM”, the inhibition is -6.3% (inactive).

In the case of `Cc1[nH]n(C(N)=S)c(=O)c1N=Nc1ccc(Cl)cc1Cl`, the inhibition (at 35 µM) is 13.7% (inactive).

Take `Cc1c(-c2ccccc2)cn2c1-c1ccc(C)n1CC2`: the inhibition (at 35 µM) is 90.6% (active).

For the compound `CCOc1ccccc1NC(=O)CCc1nnc2ccc(NCc3ccco3)nn12`, the inhibition (at 35 µM) is 13.1% (inactive).

As to `CC(Cc1cccs1)N(Cc1ccc(Cl)cc1)C(=O)c1ccncc1` (stereo not given), the inhibition (at 35 µM) was -2% (inactive).

`CN(C(=O)c1ccno1)c1nnc(-c2cccnc2)s1`: the inhibition (at 35 µM) is -2.8% (inactive).

For `COc1cc(C(=O)N2CCN(C)CC2)cc(OC)c1OC`, the inhibition (at 35 µM) is -6.9% (inactive).

For the compound `O=C(/C=C/c1ccco1)Nc1ccc(Oc2ccccc2)cc1`, the inhibition (at 35 µM) was 2.4% (inactive).

With `COc1ccccc1N1CC(C(=O)Nc2nnc(SCC(=O)NCC3CCCO3)s2)CC1=O` (stereo not given), under “at 35 µM”, the inhibition is -4% (inactive).

For the compound `COc1ccc(-c2nnn(CC(=O)N(CCO)C(C(=O)NC3CCCC3)c3ccc(F)cc3)n2)cc1` (stereo not given), where the note is “at 35 µM”, the inhibition is -0.3% (inactive).
